Assay results reported in PubChem BioAssay (NCI).
The panel holds about 79,000 compounds, 15% with a hit somewhere; the sample as a whole holds those more often. The source made the active and inactive calls. Cut-off read from the data, not from the text of the source: active = growth inhibition above about 70%; inactive = the rest.

How the values were obtained:
[1] = NCI Yeast Anticancer Drug Screen. Data for the rad50 strain (AID 155);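 note: 0% = growth of vehicle-only cultures of the same strain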; details: S. cerevisiae rad50 strain growth inhibition, hits give high values
In short: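 Yeast carrying a defined DNA repair defect were exposed to test compounds, and growth was compared with vehicle-treated controls to give percent inhibition.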

[2] = NCI Yeast Anticancer Drug Screen. Data for the mec2-1 strain (AID 157); details: S. cerevisiae mec2-1 strain, hits give high values
In short: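 Test agents were screened against the mec2-1 yeast strain, with defined DNA repair or cell cycle alteration. Growth was scored as inhibition against vehicle-only controls.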

[3] = NCI Yeast Anticancer Drug Screen. Data for the sgs1 mgt1 strain (AID 161);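 note: 0% = growth of cultures given vehicle only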; details: S. cerevisiae sgs1 mgt1 strain, hits give high values
In short: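 Test agents were incubated with a DNA-repair-mutant yeast strain. Growth was then read and compared against vehicle-treated controls.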

[4] = NCI Yeast Anticancer Drug Screen. Data for the cln2 rad14 strain (AID 165);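 note: 0% = growth equal to vehicle treated cultures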; details: S. cerevisiae cln2 rad14 strain, hits give high values
In short: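 Growth of compound-exposed yeast (cln2 rad14 genotype) measured and expressed as inhibition relative to vehicle.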

[5] = NCI Yeast Anticancer Drug Screen. Data for the bub3 strain (AID 167); details: S. cerevisiae bub3 mutant strain, hits give high values
In short: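 Compounds were applied to a genetically altered yeast strain carrying a cell-cycle control defect. Growth inhibition was scored against vehicle-treated controls.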

[6] = NCI Yeast Anticancer Drug Screen. Data for the mlh1 rad18 strain (AID 175); details: S. cerevisiae mlh1 rad18 strain growth inhibition, hits give high values
In short: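 In this whole-cell yeast screen, a strain with altered DNA damage repair is challenged with compound, and its growth is measured against matched vehicle-treated controls.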

[7] = at 5.0 µM (retest, dose inferred, filed as 0.5)
[8] = at 50.0 µM (retest, dose inferred, filed as 5.0)

Measured: growth inhibition

O=C(CCC1OCCO1)Nc1cc(NCc2ccccc2)ccc1OCc1ccccc1
inactive: [1]; [7] 1% | [1]; [8] 48% | [2]; [7] 2% | [2]; [8] 69% | [2]; at 50.0 µM 57% | [3]; [7] -173% | [4]; [7] 0% | [4]; [8] 16% | [4]; at 50.0 µM 43.7% | [5]; [7] 0% | [5]; [8] 39% | [5]; at 50.0 µM 65% | [6]; [7] 16% | [6]; [8] 68%
active: [1]; at 50.0 µM 71.2% | [3]; [8] 73% | [3]; at 50.0 µM 89.4% | [6]; at 50.0 µM 70.2%

CSC(C=P(c1ccccc1)(c1ccccc1)c1ccccc1)=Nc1ccccc1
active: [1]; [8] 98% | [1]; at 50.0 µM 96.8% | [2]; [8] 96% | [2]; at 50.0 µM 99% | [3]; [8] 98% | [3]; at 50.0 µM 95.5% | [4]; [8] 97% | [4]; at 50.0 µM 98.3% | [5]; [8] 97% | [5]; at 50.0 µM 98.2% | [6]; [8] 97% | [6]; at 50.0 µM 95.7%
inactive: [1]; [7] 58% | [2]; [7] 22% | [3]; [7] 23% | [4]; [7] 3% | [5]; [7] 16% | [6]; [7] 15%

COC(=O)C(C#N)C(c1ccccc1)c1c[nH]c2ccccc12 (stereo not given)
inactive: [1]; [7] -3% | [2]; [7] -4% | [2]; [8] 59% | [2]; at 50.0 µM 16.3% | [3]; [7] -5% | [3]; [8] 63% | [3]; at 50.0 µM 55.7% | [4]; [7] -52% | [4]; at 50.0 µM 24.1% | [5]; [7] -7% | [5]; at 50.0 µM -4.8% | [6]; [7] -14%
active: [1]; [8] 75% | [1]; at 50.0 µM 77.2% | [4]; [8] 82% | [5]; [8] 71% | [6]; [8] 89% | [6]; at 50.0 µM 71%

Cc1cc2c(Br)cc(Br)c(O)c2nc1C(=O)c1ccccc1
active: [3]; [8] 90% | [4]; [8] 80% | [5]; [8] 87%
inactive: [1]; [7] 23% | [1]; [8] 39% | [1]; at 50.0 µM 31.8% | [2]; [7] 16% | [2]; [8] 38% | [2]; at 50.0 µM 19.5% | [3]; [7] 37% | [3]; at 50.0 µM 35.8% | [4]; [7] 33% | [4]; at 50.0 µM 43.9% | [5]; [7] 20% | [5]; at 50.0 µM 29.9% | [6]; [7] 32% | [6]; [8] 33% | [6]; at 50.0 µM 21.8%

COC(=O)c1nc(=S)[nH]c(C(=O)OC)c1C(=O)c1ccc([N+](=O)[O-])cc1
inactive: [1]; [7] 5% | [2]; [7] -8% | [2]; [8] 64% | [2]; at 50.0 µM 49.4% | [3]; [7] -5% | [4]; [7] 2% | [4]; at 50.0 µM 31.1% | [5]; [7] 5% | [5]; at 50.0 µM 61.1% | [6]; [7] -2%
active: [1]; [8] 84% | [1]; at 50.0 µM 96.8% | [3]; [8] 80% | [3]; at 50.0 µM 96.5% | [4]; [8] 70% | [5]; [8] 93% | [6]; [8] 93% | [6]; at 50.0 µM 91%

CCCCN(Cc1ccccc1)CC(O)c1cc2c(c3ccccc13)CCCC2 (stereo not given)
inactive: [1]; [7] -2% | [2]; [7] 9% | [3]; [7] 0% | [4]; [7] -7% | [4]; [8] 59% | [5]; [7] -7% | [6]; [7] 18%
active: [1]; [8] 85% | [1]; at 50.0 µM 95.9% | [2]; [8] 89% | [2]; at 50.0 µM 80% | [3]; [8] 95% | [3]; at 50.0 µM 93.2% | [4]; at 50.0 µM 92.2% | [5]; [8] 84% | [5]; at 50.0 µM 76.1% | [6]; [8] 92% | [6]; at 50.0 µM 92.8%

CCOC(=S)SSC(=S)NCCNC(=S)SSC(=S)OCC
active: [1]; at 50.0 µM 70.7% | [2]; [8] 72% | [3]; [8] 86% | [3]; at 50.0 µM 79.8% | [4]; at 50.0 µM 73.1% | [5]; [8] 91% | [6]; [8] 78% | [6]; at 50.0 µM 76.4%
inactive: [1]; [7] 9% | [1]; [8] 40% | [2]; [7] 4% | [2]; at 50.0 µM 36.5% | [3]; [7] 13% | [4]; [7] -1% | [4]; [8] 30% | [5]; [7] 4% | [5]; at 50.0 µM 2.55% | [6]; [7] 11%

CCN(CCN1C(=O)C2CCCCC2C1=O)c1ccc(N=O)c(C)c1 (stereo not given)
active: [1]; [7] 71% | [1]; [8] 97% | [1]; at 50.0 µM 98.8% | [2]; [8] 99% | [2]; at 50.0 µM 98.8% | [3]; [8] 99% | [3]; at 50.0 µM 97.9% | [4]; [8] 96% | [4]; at 50.0 µM 88.6% | [5]; [8] 98% | [5]; at 50.0 µM 99.1% | [6]; [7] 72% | [6]; [8] 97% | [6]; at 50.0 µM 97.5%
inactive: [2]; [7] 66% | [3]; [7] 28% | [4]; [7] 23% | [5]; [7] 48%

CCOC(=O)c1sc(N/N=C2\NC(=O)/C(=C/c3ccc([N+](=O)[O-])cc3)S2)nc1C
active: [1]; [8] 74% | [1]; at 50.0 µM 92.8% | [2]; [8] 90% | [2]; at 50.0 µM 73.9% | [3]; [8] 92% | [3]; at 50.0 µM 97.7% | [4]; [8] 87% | [4]; at 50.0 µM 87.1% | [5]; [8] 92% | [5]; at 50.0 µM 95.3% | [6]; [8] 92% | [6]; at 50.0 µM 96.2%
inactive: [1]; [7] 13% | [2]; [7] 10% | [3]; [7] 12% | [4]; [7] -4% | [5]; [7] -26% | [6]; [7] 22%

O=C1c2ccccc2C(=O)c2c(/C=C\N3CCCCC3)ccnc21
inactive: [1]; [7] 40% | [2]; [7] 27% | [2]; [8] 60% | [3]; [7] 40% | [4]; [7] 38% | [5]; [7] 48% | [6]; [7] 37%
active: [1]; [8] 86% | [1]; at 50.0 µM 87.7% | [2]; at 50.0 µM 92.4% | [3]; [8] 99% | [3]; at 50.0 µM 92.6% | [4]; [8] 95% | [4]; at 50.0 µM 90.7% | [5]; [8] 98% | [5]; at 50.0 µM 92.3% | [6]; [8] 84% | [6]; at 50.0 µM 90.6%
